aSyn yeast rescue: alpha-synuclein toxicity suppression in yeast; S. cerevisiae alpha-synuclein toxicity rescue, BacTiter-Glo growth, 24 h; Potency, µM (top dose mostly 46.1 µM), usual class: activators; 94,000 tested, 0.02% active; AID 1347070; active = well fitted activation curve with a large enough effect; also: 0% is about no effect
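Growth restoration measured by BacTiter-Glo luminescence after 24 hr at 30 deg C; alpha-synuclein yeast, raffinose-pregrown to mid-log, were added at OD600=0.02 in galactose medium onto pinned compounds.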
Active calls of the source: *; i = inactive. The sample as a whole holds a higher share of hits than the screen did. Potency is read from the fitted curve at half-maximal effect.

SMILES | aSyn yeast rescue
CCOc1ccc(NC(=O)c2c(NCc3ccc(C)o3)sc3c2CCCCC3)cc1 | i
CCCS(=O)(=O)c1ncc(Cl)c(C(=O)N2CCN(c3ccc(OC)cc3)CC2)n1 | i
CCCCCn1c(CCCNC(=O)c2ccc(Cl)cc2)nc2ccccc21 | i
CC1CCCN(CCCNC(=O)c2ccc3c(c2)N(Cc2cccc(Cl)c2)C(=O)c2ccccc2S3(=O)=O)C1 (centres undefined) | i
Cc1ccc(C(=O)c2oc3ccccc3c2NC(=O)COc2ccccc2Cl)cc1 | i
O=C(CSc1ncc(-c2ccccc2)[nH]1)Nc1ccc(Cl)cc1 | i
COc1ccc(-c2cc3ccc(O)c(CN4CCCC4)c3oc2=O)cc1OC | i
COc1cccc(NC(=O)CSc2nc3ccc(NC(=O)c4ccco4)cc3s2)c1 | i
O=C(NCCS(=O)(=O)N1CCN(c2ccc(F)cc2)CC1)c1cccc(C(F)(F)F)c1 | i
CCS(=O)(=O)c1ncc(Cl)c(C(=O)N2CCN(c3cccc(Cl)c3)CC2)n1 | i
Cc1ccc(C2c3[nH]c4ccccc4c3CCN2C(=O)CSCc2ccc(F)cc2)cc1 (centres undefined) | 16µM*
CC(=O)N1c2ccccc2C(=O)C1N1CCN(c2cc(Cl)ccc2C)CC1 (centres undefined) | i
CCOC(=O)c1scc(-c2ccccc2)c1S(=O)(=O)Nc1ccccc1OC | i
CCC(NC(=O)Nc1cc(OC)ccc1OC)c1c(-n2cccc2)sc2c1CCN(CC)C2 (centres undefined) | i
COc1ccc(NC(=O)c2c(NCc3ccc(C)o3)sc3c2CCC(C)C3)cc1 (centres undefined) | 14µM*
O=C(CSc1nc(-c2ccccc2)[nH]c1-c1ccccc1)Nc1ccc2c(c1)OCO2 | i
CC(C)Cc1nn2c(=O)cc(COC(=O)c3ccc(NC(=O)CCc4ccccc4)cc3)nc2s1 | i
COc1ccc(Nc2cc(C(=O)NCCCN3CCN(c4ccc(OC)cc4)CC3)c3ccccc3n2)cc1 | i
CCC(C)S(=O)(=O)c1oc(-c2cccs2)nc1S(=O)(=O)c1ccccc1 (centres undefined) | i
CCOC(=O)c1ccc2c(c1)N(Cc1ccc(F)cc1Cl)C(=O)c1ccccc1S2(=O)=O | i
COc1ccc(CNC(=O)c2cc3c(-c4ccccc4F)nn(C)c3s2)cc1 | i
COc1ccccc1NC(=O)CSc1nc(-c2ccc(C(C)(C)C)cc2)c(C#N)c(=O)[nH]1 | i
CC1=C(c2ccc(C(C)C)cc2)S(=O)(=O)N=C1N1CCN(c2ccccc2F)CC1 | i
CCOc1ccc(C(=O)Nc2ccc3nc(SCC(=O)N4CCOCC4)sc3c2)cc1 | i
CC(C)(C)C1CCc2c(sc(NC(=O)CCC(=O)O)c2C(=O)Nc2ccccc2C(F)(F)F)C1 (centres undefined) | i
SMILES | aSyn yeast rescue
CCOC(=O)c1cccc(NS(=O)(=O)c2ccc3[nH]c4c(c3c2)CCCC4)c1 | i
Cc1ccc(NC(=O)c2cc(S(=O)(=O)NC3CCCCCC3)ccc2F)cc1F | 25µM*
O=C(CSc1nccn1-c1ccc(F)cc1)Nc1ccc(OC(F)(F)F)cc1 | i
O=C(Cn1cc(S(=O)(=O)Cc2ccc(F)cc2)c2ccccc21)NCc1ccccc1Cl | i
CC(C)c1ccc(Nc2c(-c3ccccc3O)nc3cnccn23)cc1 | 22µM*
Cc1ccc(-c2c(C(=O)N3CCN(c4cccc(C)c4)C(C)C3)oc(=O)c3ccccc23)cc1 (centres undefined) | i
CCCCCOc1ccc(C(=O)N(Cc2ccccc2)C2CCS(=O)(=O)C2)cc1 (centres undefined) | i
O=C(CCSCc1ccccc1Cl)NCc1ccc(F)cc1Cl | i
Cn1cnc(S(=O)(=O)N2CCC(C(=O)Nc3ccc(Cl)c(C(F)(F)F)c3)CC2)c1 | i
CC(=O)c1cccc(NC(=O)Cn2c(=O)c(CNc3ccc(C)cc3)cc3cc4c(cc32)OCCO4)c1 | i
Fc1ccc(Nc2nc(SCc3ccccc3F)nc3ccccc23)cc1 | i
COc1cccc(-c2nc(SCc3cccc(Br)c3)n3[nH]c(=O)cc3n2)c1 | i
CC(=O)N1CCc2cc(S(=O)(=O)NC(Cc3ccccc3)C(=O)Nc3cccc(C)c3)ccc21 (centres undefined) | i

Screening data as filed in PubChem BioAssay.
